Assay outcomes: PubChem BioAssay, National Center for Advancing Translational Sciences (NCATS)
This is a sample that favours compounds with a hit; in the whole collection about 5.1% have one here.
PNC inhibitor = inhibitors of perinucleolar compartment assembly. 140,000 compounds, 3.1% hits. AID 2417. activity change (PNC), negative = inhibition, % at 10 µM. PC3M PTB-GFP, PNC prevalence imaging, 16 h; active compounds read low;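 active = readout at or below -70, meaning at least 70% loss of cells showing the perinucleolar compartment, a nuclear body marking cancer cells; inconclusive = readout between -30 and a set limit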;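 note: plate controls were DMSO wells for no effect and camptothecin positive control wells for full effect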
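Read-out is percentage of cells bearing a perinucleolar compartment, from automated 20x imaging of fixed, Hoechst-stained PC3M PTB-GFP cells. Cells were seeded 4 h, then exposed 16 h to compound (23 nl of library stock) in duplicate plates.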
Tau fibril ThT = blocks human tau fibril formation measured by thioflavin T; 270,000 compounds, 2.1% hits; Potency, µM (highest dose often 57.4 µM), for inactives: top-dose activity, negative = inhibition, actives largely listed as inhibitors; P10636; recombinant tau K18 P301L, heparin-induced fibrillization, ThT fluorescence; note: potency is the fitted concentration of half-maximal effect; nearly all actives have a fitted effect of over 55% in size
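K18 P301L tau (15 uM + 0.24 uM Alexa 594-tagged), heparin 20 uM, NaOAc pH 7, 6 h 37 C; ThT 30 uM, 1 h RT, ex 450/em 510 nm.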
Tau FP inhib = blocks human tau fibril formation measured by polarization; K18 P301L tau heparin fibrillization, Alexa594 FP, 6 h; Potency, µM (series often up to 57.7 µM), for the others: at the top dose activity, negative = inhibition, most hits filed as inhibitors; 280,000 compounds, 0.39% hits; note: potency is the fitted concentration of half-maximal effect; nearly all actives have a fitted effect of over 55% in size
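Read-out: fluorescence polarization of Alexa 594-labeled tau (0.24 uM), 555 nm excitation, 632 nm emission. Mixtures held 15 uM unlabeled K18 P301L, compound and 20 uM heparin, pH 7 acetate buffer, incubated 6 hr at 37 C.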
JMJD2E inh = inhibitors of human JMJD2E histone demethylase. B2RXH2. JMJD2E catalytic domain, FDH-coupled NADH fluorescence (FDH is formaldehyde dehydrogenase). Potency, µM (top dose mostly 57.1 µM), without a hit: at the top dose activity change, negative = inhibition, usual class: inhibitors. 230,000 compounds, 1.6% hits. AID 2147; active = well fitted inhibition curve with a large enough effect, not every such curve was filed as active; inconclusive = small, poorly fitted or top-dose-only effect, or another doubt; inactive = no such curve, though single readings can be large or run the other way;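 note: potency is the fitted concentration of half-maximal effect; 0% = wells with enzyme and -100% = buffer wells without enzyme; nearly all actives have a fitted effect of over 50% in size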
Target sequence (B2RXH2 1-337 limits assumed): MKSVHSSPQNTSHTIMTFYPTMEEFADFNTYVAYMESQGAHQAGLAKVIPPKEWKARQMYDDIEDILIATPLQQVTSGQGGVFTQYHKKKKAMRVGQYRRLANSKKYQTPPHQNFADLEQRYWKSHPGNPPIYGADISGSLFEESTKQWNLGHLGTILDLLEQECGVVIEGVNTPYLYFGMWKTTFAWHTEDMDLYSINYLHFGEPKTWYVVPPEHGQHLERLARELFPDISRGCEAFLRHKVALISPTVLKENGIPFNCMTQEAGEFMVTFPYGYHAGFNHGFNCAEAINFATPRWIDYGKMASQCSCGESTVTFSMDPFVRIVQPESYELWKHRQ
Tau fluor cs = counter-screen for tau fibril formation inhibitors | tau K18 P301L (four-repeat tau fragment) Alexa594 fluorescence, heparin fibrillization | Potency, µM (series often up to 57.7 µM), for the others: top-dose activity change, negative = decrease | 280,000 compounds, 0.93% hits | AID 1463; note: potency is the fitted concentration of half-maximal effect; nearly all actives have a fitted effect of over 55% in size
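Human K18 P301L tau (15 uM unlabeled plus 0.24 uM Alexa 594-labeled, final) in 100 mM sodium acetate pH 7 was mixed with compound and 20 uM heparin and incubated 6 hr at 37 C.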
NPSR antagonist = neuropeptide S receptor (human) antagonism, cAMP; CHO-NPSR cells, cAMP TR-FRET, antagonist mode; Potency, µM (highest dose often 38.3 µM), for the others: at the top dose activity change, negative = inhibition, hits mostly inhibitors; 220,000 compounds, 1% hits; note: potency is the fitted concentration of half-maximal effect; nearly all actives have a fitted effect of over 50% in size
Target sequence (Q6W5P4 whole entry, looked up): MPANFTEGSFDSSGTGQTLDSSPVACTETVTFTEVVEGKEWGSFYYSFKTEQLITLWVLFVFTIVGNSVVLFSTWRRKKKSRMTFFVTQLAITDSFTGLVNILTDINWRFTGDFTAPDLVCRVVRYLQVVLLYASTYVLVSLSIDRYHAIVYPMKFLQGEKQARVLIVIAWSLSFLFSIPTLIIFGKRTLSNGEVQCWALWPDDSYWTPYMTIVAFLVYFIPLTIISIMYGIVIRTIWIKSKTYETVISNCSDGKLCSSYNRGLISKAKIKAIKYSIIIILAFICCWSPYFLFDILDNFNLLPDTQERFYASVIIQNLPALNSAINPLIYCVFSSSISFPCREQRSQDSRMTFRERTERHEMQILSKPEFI
Starred values were filed as active, the others as inactive; ? = inconclusive; . = no result shown; [ ] = remark or other dose. Unless noted, calls come from the whole dose curve; as a rule, active = well fitted curve in the direction sought with a large enough effect; inconclusive = small, poorly fitted or top-dose-only effect, or another doubt; inactive = no such curve, though single readings can be large; an effect the other way counts as inactive or inconclusive. Unless noted, % is set by controls: 0 for no effect and ±100 for the full control effect.

SMILES	PNC inhibitor	Tau fibril ThT	Tau FP inhib	JMJD2E inh	Tau fluor cs	NPSR antagonist
O=Nc1c(-c2cccc([N+](=O)[O-])c2)nc2ncccn12	.	3.98µM*	6.31µM*	?	-29.0%	?
O=C1c2c([N+](=O)[O-])cc([N+](=O)[O-])cc2S(=O)N1Cc1ccccc1 (stereo not given)	.	31.6µM*	?	?	-26.8%	13.1%
COc1ccccc1CNC(=O)c1c(O)c2cc(OC)c(OC)cc2[nH]c1=O	11.3	-5.1%	1.0%	3.55µM*	1.8%	-5.9%[46.1 µM]
CCOC(=O)c1cc(S(=O)(=O)NCc2ccc(Cl)cc2)[nH]n1	.	-0.1%	-8.1%	.	-2.1%	.
CCOC(=O)C1=C(C)NC(=O)NC1c1cccs1 (stereo not given)	.	-6.1%	-1.6%	12.9%	-2.4%	-3.7%
Cc1cc([N+](=O)[O-])ccc1-c1ccc(C2Nc3ccccc3C(=O)N2O)o1 (stereo not given)	32.6	14.1µM*	3.8%	28.2µM*	?	?
COC(=O)c1scc(-c2ccc(C)cc2)c1S(=O)(=O)N1CCN(c2ccc(OC)cc2)CC1	.	-4.2%	?	.	?	.
CN1CCc2c(sc3c2C(=O)NC(c2cccs2)N3)C1 (stereo not given)	?	12.6µM*	?	?	-18.2%	-5.4%[46.1 µM]
O=[N+]([O-])c1cc(S(=O)(=O)Nc2ccccc2)ccc1-n1nnc2ccccc21	-114.3*	?	3.7%	0.2%	?	-20.9%[46.1 µM]
CC(C)NC(=O)c1ccc(-n2c(-c3ccccc3)cc3c2CCCC3)cc1	.	0.4%	?	.	-16.3%	.
Cc1ccc2nc(-c3ccccc3O)c(Nc3ccc4c(c3)OCCO4)n2c1	-113.4*	?	10.1%	?	7.08µM*[quencher]	-17.5%
COc1ccc2nc(Nc3ccccc3)sc2c1	.	14.1µM*	10.8%	-2.2%	17.8µM*[quencher]	-19.5%
CCOC(=O)c1c(C)c(C(=O)NC(C)COC)c(C)n1CC (stereo not given)	-101.7*	2.0%	11.5%	-2.8%	2.4%	-10.1%[46.1 µM]
COc1ccc(Nc2ccc3c(c2)=NC2(CCCCC2)[N+]=3[O-])cc1	13.4	4.47µM*	?	?	?	?
O=C(CSC1=Nc2ccccc2N=C(c2ccc(F)cc2)C1)NCc1ccccc1Cl	.	-17.0%	-6.6%	.	-15.2%	.
CCN(Cc1ccncc1)Cc1c(O)ccc2cc(Br)ccc12	.	?	-0.2%	7.08µM*	?	-34.3%
COc1cccc(N2CCN(C3C(=O)c4ccccc4N3C(C)=O)CC2)c1 (stereo not given)	.	-4.0%	5.8%	.	-16.5%	.
Cc1ccc(OCC(=O)NNc2c3ccccc3nc3ccccc23)cc1	?	12.6µM*	7.7%	?	14.1µM*[quencher]	-41.2%
O=c1nc(/C=C/c2ccc(O)c(O)c2)oc2ccccc12	.	?	7.7%	12.6µM*	-29.6%	-14.3%
CCc1ccccc1NC(=O)CN(c1ccccc1OC)S(=O)(=O)c1ccc(C)cc1	.	-13.5%	2.2%	.	-15.0%	.
CN(C)c1ccc(C(CNC(=O)c2ccccc2)N2CCc3ccccc32)cc1 (stereo not given)	.	?	-11.2%	.	?	.
c1coc(CNc2nc(N3CCCCC3)nc3ccccc23)c1	?	-11.6%	2.2%	?	-14.0%	-8.9%[46.1 µM]
O=c1cc(-c2ccccc2)[nH]c2cc(Cl)ccc12	-118.9*	-5.5%[126 µM]	0.3%[126 µM]	3.8%	-4.1%[126 µM]	10.6%
CCCc1cc(N2CCN(c3ccccc3F)CC2)n2cnnc2n1	.	-0.2%	6.6%	.	6.4%	.
CCCC(=O)NC(NC(=S)Nc1ccc(N=Nc2ccccc2)cc1)C(Cl)(Cl)Cl (stereo not given)	?	14.1µM*	?	-1.7%	?	-53.6%
SMILES	PNC inhibitor	Tau fibril ThT	Tau FP inhib	JMJD2E inh	Tau fluor cs	NPSR antagonist
O=C1C(=O)c2ccc(-c3ccccc3)cc2-c2ccccc21	-105.1*	1.26µM*	?	-1.3%	-17.7%	3.98µM*
CCOC(=O)c1ccccc1NC(=O)CSc1cn(CC(=O)N2CCOCC2)c2ccccc12	.	1.3%	0.9%	.	-2.3%	.
CN=c1nc(-c2ccccc2)n(-c2ccccc2)s1	.	22.4µM*	?	3.16µM*	-16.2%	?
Cc1cc(N/N=C/c2c[nH]c3ccccc23)c2ccccc2n1	.	-12.1%	-2.5%	?	-23.8%	-9.4%
COc1ccc2c(c1)C(=O)[C@H](OC(=O)Nc1cc(OC)c(OC)c(OC)c1)[C@@H](c1ccc(OC)c(Br)c1)O2	.	-9.0%	8.8%	10.4%	-18.1%	.
CC1=NN(c2ccccc2)C(=O)/C1=C/C=C/c1ccccc1	18.0	15.8µM*	?	-2.9%	?	-48.9%
O=C(CSc1nc2ccc(Nc3nc(N4CCOCC4)nc(N4CCOCC4)n3)cc2s1)N1CCOCC1	-1.6	-12.3%	3.7%	-18.2%	-25.4%	5.8%
O=C(CSC1=Nc2ccccc2N=C(c2ccc(F)cc2)C1)Nc1ccc(Cl)cc1	.	12.3%	-11.3%	.	-13.4%	.
C/C(=N\Nc1ccc(C(=O)c2c(C)cc3ccccn23)cc1[N+](=O)[O-])c1ccc(O)cc1	.	?	?	2.7%	?	-34.0%
COc1ccc(-c2cc(=O)n(-c3ccc([N+](=O)[O-])cc3)[nH]2)cc1	7.7	11.2µM*	1.1%	?	?	-16.4%
COC(=O)C1=C(C(=O)OC)[C@@H]2N(Cc3ccccc3)c3ccccc3[C@@]23C[C@@H](C(=O)OC)N(C(=O)NCc2ccccc2)C3=C1	.	-9.1%	6.1%	-12.7%	-2.4%	.
Cc1ccc(NC(=O)c2cc(S(=O)(=O)N3CCC(C)CC3)cn2C)cc1Cl	.	6.6%	-14.1%	.	0.6%	.
CCOc1cccc(/C=N/NC(=O)c2cc(-c3cccn3C)n[nH]2)c1O	.	?	10.9%	31.6µM*	?	12.6%
CCOc1ccccc1NC(=O)N(Cc1ccc(F)cc1)C1CCN(CC)CC1	.	4.4%	9.3%	.	-0.9%	.
CCN(CC)c1ccc(/C=C(/C#N)c2nc3ccc(C)cc3[nH]2)c(OC(C)C)c1	47.5	?	10.6%	-3.2%	?	?
CCc1ccc(NC(=O)C(=O)NCCc2sc3nc(-c4ccc(OC)cc4)nn3c2C)cc1	.	-11.9%	-3.8%	.	3.8%	.
CN(C1=C(NC(=O)c2ccccc2)C(=O)c2ccccc2C1=O)C1CCS(=O)(=O)C1 (stereo not given)	95.3	14.1µM*	?	?	-26.9%	?
S=C(Nc1ccccc1)c1ccccn1	4.4	?	-0.2%	-10.4%	-1.4%	3.98µM*
Clc1ccc(-c2nc3ccccn3c2Nc2ccc3c(c2)OCCO3)s1	.	?	11.4%	.	6.31µM*[quencher]	.
Cc1nnc(N(Cc2ccccc2)C(=O)c2cnccn2)s1	-87.8*	-4.6%	-6.2%	3.8%	-7.0%	3.1%[7.67 µM]
Cn1c(=O)c2[nH]c(Nc3ccccc3)nc2n(C)c1=O	-100.0*	-11.8%	3.3%	-17.7%	-21.9%	-13.9%[46.1 µM]
S=C(NCCC(c1ccccc1)c1ccccc1)Nc1cccc(Cl)c1	42.1	17.9%	14.1µM*	-2.7%	7.08µM*[quencher]	?
CCOc1sc2nc(C)n(CC(=O)Nc3cccc(C)c3)c(=O)c2c1C	.	-3.4%	?	.	-5.4%	.
